Values joined by “and” are separate entries in the source; they are usually repeats but may differ in a detail not shown here. Identical values can stand only once. Inconclusive results are not listed. Active and inactive are the calls of the source. Unless noted, calls come from the whole dose curve; as a rule, active = well fitted curve in the direction sought with a large enough effect; inconclusive = small, poorly fitted or top-dose-only effect, or another doubt; inactive = no such curve, though single readings can be large; an effect the other way counts as inactive or inconclusive.
Experiments:
[1] = Validation of Assay for Modulators of Lamin A Splicing (AID 1459; active = well fitted curve in the direction sought with a large enough effect in the signal ratio; the % refers to the signal ratio;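 note: cells exposed to compound for two days before reading; 0% is about no effect; ratio rise marks activators and ratio drop marks inhibitors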)
Summary of the method: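 Splicing correction is reported by an EGFP-containing lamin A minigene in stably transfected S3 HeLa cells, while DsRed2 controls for viability and nonspecific signal. Cells are exposed to compounds for 48 hrs before the GFP over RFP ratio is taken.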

[2] = qHTS Assay for Lipid Storage Modulators (AID 1519; calls by dose curve; for activity change, negative = inhibition: % is set by controls: 0 for no effect and ±100 for the full control effect); conditions: Drosophila S3 cells, BODIPY lipid droplet/cell ratio, laser cytometry, cells loaded with oleic acid; for activity change, negative = inhibition: at 57.5 µM (top of the series)
Summary of the method: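 Cells seeded at 5,000 per well were treated with compounds over a concentration series and loaded with oleic acid (400 uM, as added). Lipid droplet fluorescence (488 nm excitation, 500-530 nm channel) was read by laser-scanning cytometry and normalized to 20 uM Triacsin C.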

[3] = target: DNA repair nuclease/redox regulator APEX1 (Homo sapiens) (UniProt P27695); assay: qHTS Validation Assay for Inhibitors of the Human Apurinic/apyrimidinic Endonuclease 1 (APE1) (AID 1705; note: potency is the fitted concentration of half-maximal effect;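 for activity change, negative = inhibition: TAMRA fluorescence gain over two minutes as APE1 cuts a quenched THF abasic duplex; % is set by controls: 0 for no effect and ±100 for the full control effect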)
Sequence of DNA repair nuclease/redox regulator APEX1 (Homo sapiens) (P27695 whole entry, looked up): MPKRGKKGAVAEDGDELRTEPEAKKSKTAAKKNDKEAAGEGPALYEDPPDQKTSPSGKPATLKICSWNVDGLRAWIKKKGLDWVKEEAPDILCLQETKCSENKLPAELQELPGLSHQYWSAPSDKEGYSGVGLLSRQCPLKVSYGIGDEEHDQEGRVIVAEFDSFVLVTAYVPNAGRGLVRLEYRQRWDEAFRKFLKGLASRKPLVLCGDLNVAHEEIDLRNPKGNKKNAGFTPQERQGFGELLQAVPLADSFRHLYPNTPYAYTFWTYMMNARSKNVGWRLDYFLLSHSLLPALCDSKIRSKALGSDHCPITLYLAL
Summary of the method: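 Endonuclease activity of human APE1 is followed as dequenching when the enzyme incises a tetrahydrofuran abasic site in a short duplex labelled 5'-TAMRA/3'-BHQ-2 (50 nM final), after 15 min enzyme–compound preincubation at room temperature.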

[4] = Counterscreen for APE1 Inhibitors: Fluorescent Dye Displacement Validation Assay (AID 1707);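 note: plate controls were ThO with dsDNA and no compound for no effect and ThO without dsDNA for full effect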
Summary of the method: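 Thiazole Orange (250 nM) bound to 50 nM TAMRA-labelled dsDNA with tetrahydrofuran abasic site; displacement by DNA-binding compounds lowers fluorescence. Buffer 50 mM Tris-HCl pH 7.5, 50 mM NaCl, 2 mM MgCl2, 0.01% Tween-20; endpoint read at 480/540 nm.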

[5] = target: Endonuclease 4 (Escherichia coli (strain K12)) (UniProt P0A6C1); assay: Counterscreen for APE1 Inhibitors: qHTS Validation Assay for Inhibitors of Endonuclease IV (AID 1708); note: % is set by controls: 0 for no effect and ±100 for the full control effect
Summary of the method: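 qHTS concentration-response format; LOPAC1280 tested under APE1-screen conditions. 2 nM enzyme, 15 min compound preincubation at RT, then 50 nM TAMRA/BHQ-2 abasic substrate; kinetic fluorescence read, three reads at 60 s intervals.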

[6] = qHTS for differential inhibitors of proliferation of Plasmodium falciparum line 7G8 (AID 1815);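 note: parasite growth measured after three days of incubation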; note: potency is the fitted concentration of half-maximal effect;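 for activity change, negative = inhibition: plate controls were vehicle wells for no effect and reference inhibitor wells for full effect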
[7] = qHTS for differential inhibitors of proliferation of Plasmodium falciparum line GB4 (AID 1816); conditions: Potency: Plasmodium falciparum GB4 proliferation inhibition;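 note: parasite growth measured after 72 h incubation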; note: potency is the fitted concentration of half-maximal effect;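 for activity change, negative = inhibition: 0% = vehicle DMSO and -100% = reference inhibitor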
[8] = qHTS for differential inhibitors of proliferation of Plasmodium falciparum line 3D7 (AID 1876); note: potency is the fitted concentration of half-maximal effect
[9] = target: Alpha-galactosidase A (Homo sapiens) (UniProt P06280); assay: Counterscreen for Glucocerebrosidase Inhibitors: qHTS Assay for Human alpha-Galactosidase at pH 4.5 (AID 992); note: 0% is about no effect
Sequence of Alpha-galactosidase A (Homo sapiens) (P06280 whole entry, looked up): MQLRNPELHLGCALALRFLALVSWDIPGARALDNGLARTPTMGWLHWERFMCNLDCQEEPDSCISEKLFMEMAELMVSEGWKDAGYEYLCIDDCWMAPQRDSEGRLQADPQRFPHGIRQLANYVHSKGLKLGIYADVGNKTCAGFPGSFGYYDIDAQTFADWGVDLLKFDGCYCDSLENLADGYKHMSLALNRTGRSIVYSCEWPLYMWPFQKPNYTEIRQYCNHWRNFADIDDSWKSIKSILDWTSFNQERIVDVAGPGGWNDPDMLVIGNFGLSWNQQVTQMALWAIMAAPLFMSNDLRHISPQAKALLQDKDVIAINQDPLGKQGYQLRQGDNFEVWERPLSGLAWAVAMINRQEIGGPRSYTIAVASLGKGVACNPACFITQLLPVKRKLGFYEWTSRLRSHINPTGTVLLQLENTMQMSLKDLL
Summary of the method: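 Human enzyme (2 nM) with 80 uM 4-methylumbelliferyl alpha-D-galactopyranoside in 50 mM citric acid, 0.005% Tween-20, pH 4.5, 20 min at room temperature. Compounds 0.7 nM–77 uM; fluorescence Ex 365/Em 440 after pH 10 stop; AC50 from Hill fits.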

[10] = target: alpha-glucosidase (Oryza sativa, rice) (UniProt Q653V4); assay: Counterscreen for Glucocerebrosidase Inhibitors: qHTS Assay for Rice alpha-Glucosidase at pH 5.0 (AID 997);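 note: 0% = full activity with enzyme and -100% = basal without enzyme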
Summary of the method: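 Rice alpha-glucosidase (4 nM final) with 400 uM 4-methylumbelliferyl-alpha-D-glucopyranoside in citrate buffer pH 5.0, 20 min at room temperature, stopped at pH 10; fluorescence 365/440 nm, compounds 0.7 nM–77 uM, AC50 from Hill fits.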

[11] = measured here: cell count channel max response
[12] = measured here: lipid channel max response

CN1CCCC1CCOC(C)(c1ccccc1)c1ccc(Cl)cc1 (stereo not drawn)
-27.1%: max response [2, 12]
inactive: outcome [1] | activity change, negative = inhibition [2] 0.234% | Potency [3] | Potency [4] | Potency [5]
-30.3%: max response [2, 11]
active: Potency [6] 5.01 µM | Potency [7] 5.62 µM | Potency [8] 3.98 µM

N[C@@H](CCC(=O)N[C@H](CSN=O)C(=O)NCC(=O)O)C(=O)O
inactive: outcome [1] | activity change, negative = inhibition [2] 0.446% | Potency [3] | Potency [4] | Potency [5] | Potency [6] | Potency [7] | Potency [8]
-19.6%: max response [2, 12]
-20.1%: max response [2, 11]

CCCCCC(O)CCCC(=O)O (stereo not drawn)
-25.3%: max response [2, 11]
inactive: outcome [1] | activity change, negative = inhibition [2] 0.833% | Potency [3] | Potency [4] | Potency [5] | Potency [6] | Potency [7] | Potency [8]
-24.6%: max response [2, 12]

NC1CONC1=O (stereo not drawn)
24% and -1.09%: max response [2, 12]
9.83% and -1.76%: max response [2, 11]
inactive: outcome [1] | activity change, negative = inhibition [2] 9.95% and 0.344% | Potency [3] | Potency [4] | Potency [5] | Potency [6] | Potency [7] | Potency [8]

COc1cc(C(O)CO)ccc1O (stereo not drawn)
inactive: outcome [1] | activity change, negative = inhibition [2] -0.467% | Potency [3] | Potency [4] | Potency [5] | Potency [6] | Potency [7] | Potency [8]
-50.8%: max response [2, 11]
-49.3%: max response [2, 12]

N=C(N)c1ccccc1
inactive: outcome [9] | outcome [10] | outcome [1] | activity change, negative = inhibition [2] 0.991% | Potency [3] | Potency [4] | Potency [5] | Potency [6] | Potency [7] | Potency [8]
1.79%: max response [2, 12]
9.53%: max response [2, 11]

COCc1nc2c([nH]1)c(=O)n(C)c(=O)n2CC(C)C
-18.2%: max response [2, 12]
inactive: outcome [9] | outcome [1] | activity change, negative = inhibition [2] 1.67% | Potency [3] | Potency [4] | Potency [5] | Potency [6] | Potency [7] | Potency [8]
-19.5%: max response [2, 11]

C=C(C)C1CC=C(C(=O)O)CC1 (stereo not drawn)
18.4% and 48.7%: max response [2, 12]
inactive: outcome [1] | activity change, negative = inhibition [2] 0.974% and 1.72% | Potency [3] | Potency [4] | Potency [5] | Potency [6] | Potency [7] | Potency [8]
16.2% and 48.1%: max response [2, 11]

CC(=O)O[C@H]1CC2(C)[C@@H](C[C@@H](O)[C@H]3[C@@]4(C)CC[C@@H](O)[C@@H](C)[C@@H]4CC[C@@]32C)C1=C(CCC=C(C)C)C(=O)O (stereo partly drawn)
active: Potency [3] 39.8 µM | Potency [6] 8.91 µM
-5.43%: max response [2, 12]
-5.46%: max response [2, 11]
inactive: outcome [1] | activity change, negative = inhibition [2] 0.469% | Potency [4] | Potency [5]

O=C(O)C1=CCCNC1
11.8% and 11.1% and -5.85%: max response [2, 11]
19.5% and 15.3% and -4.32%: max response [2, 12]
inactive: outcome [9] | outcome [10] | outcome [1] | activity change, negative = inhibition [2] 5.3% and 2.39% and 0.0791% | Potency [3] | Potency [4] | Potency [5] | Potency [6] | Potency [7] | Potency [8]

O=C(O)c1cccnc1C(=O)O
9.96%: max response [2, 11]
12.5%: max response [2, 12]
inactive: outcome [9] | outcome [10] | outcome [1] | activity change, negative = inhibition [2] 1.68% | Potency [3] | Potency [4] | Potency [5] | Potency [6] | Potency [7] | Potency [8]

CCCn1c(=O)c2c(ncn2C)n(CCC)c1=O
inactive: outcome [9] | outcome [10] | outcome [1] | activity change, negative = inhibition [2] -2.98% | Potency [3] | Potency [4] | Potency [5] | Potency [6] | Potency [7] | Potency [8]
-33.5%: max response [2, 12]
-22.4%: max response [2, 11]

Cc1ccc([N+](=O)[O-])cc1S(=O)(=O)N(C)C
inactive: outcome [9] | outcome [1] | activity change, negative = inhibition [2] -0.817% and -0.0593% | Potency [3] | Potency [4] | Potency [5] | Potency [6] | Potency [7] | Potency [8]
0.358% and 67%: max response [2, 12]
1.19% and 66.8%: max response [2, 11]

O=C(O)CCC(=O)N1CCCC1C(=O)O (stereo not drawn)
inactive: outcome [1] | activity change, negative = inhibition [2] -1.81% | Potency [3] | Potency [4] | Potency [5] | Potency [6] | Potency [7] | Potency [8]
27.9%: max response [2, 12]
29.3%: max response [2, 11]

Oc1cc2c(cc1O)C(c1ccccc1)CNCC2 (stereo not drawn)
inactive: outcome [1] | activity change, negative = inhibition [2] 4.39% and 0.147% | Potency [3] | Potency [4] | Potency [5]
1.14% and -18.7%: max response [2, 11]
16.2% and -20.2%: max response [2, 12]

NCCCCN=C(N)N
4.55%: max response [2, 11]
23.5%: max response [2, 12]
inactive: outcome [9] | outcome [1] | activity change, negative = inhibition [2] 6.41% | Potency [3] | Potency [4] | Potency [5] | Potency [6] | Potency [7] | Potency [8]

NC(C(=O)N[C@@H]1C(=O)N2C(C(=O)O)=C(Cl)CS[C@H]12)c1ccccc1 (stereo partly drawn)
-32.3%: max response [2, 12]
-29.4%: max response [2, 11]
inactive: outcome [1] | activity change, negative = inhibition [2] -2.36% | Potency [3] | Potency [4] | Potency [5] | Potency [6] | Potency [7] | Potency [8]

CC1=C(/C=C/C(C)=C/C=C/C(C)=C\C(=O)O)C(C)(C)CCC1
active: Potency [6] 7.94 µM | Potency [7] 12.6 µM | Potency [8] 14.1 µM
13.6%: max response [2, 12]
inactive: outcome [1] | activity change, negative = inhibition [2] 6.72% | Potency [3] | Potency [4] | Potency [5]
3.57%: max response [2, 11]

NC1C=CC=C(C(=O)O)C1 (stereo not drawn)
inactive: outcome [1] | activity change, negative = inhibition [2] 2.8% | Potency [3] | Potency [4] | Potency [5] | Potency [6] | Potency [7] | Potency [8]
4.79%: max response [2, 11]
-17.7%: max response [2, 12]

Cc1cc2c(cc1Cl)N(C(=O)Nc1ccnc3ccccc13)CC2
inactive: outcome [9] | outcome [1] | activity change, negative = inhibition [2] 3.56% | Potency [3] | Potency [4] | Potency [5] | Potency [6] | Potency [7] | Potency [8]
57.9%: max response [2, 11]
64%: max response [2, 12]

CCSC(=N)N
inactive: outcome [9] | outcome [1] | activity change, negative = inhibition [2] 3.43% and 3.42% and 1.1% | Potency [3] | Potency [4] | Potency [5] | Potency [6] | Potency [7] | Potency [8]
15.2% and -3.11% and -5.48%: max response [2, 12]
11.3% and -10.8% and -6.69%: max response [2, 11]
